Source: PubChem BioAssay (NCI)
The panel holds about 79,000 compounds, 15% with a hit somewhere; the sample as a whole holds those more often. The source made the active and inactive calls. Rule as the data show it: active = growth inhibition above about 70%; inactive = the rest.

Assay: NCI Yeast Anticancer Drug Screen. Data for the CLN2oe strain (AID 163);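 also: 0% = growth of vehicle-only control cultures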
Conditions: S. cerevisiae CLN2oe strain, active compounds read high
Method: Growth inhibition of yeast strains with defined genetic alterations is measured as a screen for potential anti-cancer activity. Selected strains with alterations in DNA damage repair or cell cycle control were exposed to compounds and growth inhibition was measured relative to vehicle treated controls. The strain used in this assay is CLN2oe

Measured: growth inhibition

Cc1ccc(CC2(OCCN(C)C)CCC(C(C)(C)C)CC2)cc1 (stereo not given)
inactive: at 1.2 µM -23% | at 3.7 µM -18% | at 11.0 µM -11% | at 33.0 µM 42%
active: at 100.0 µM 98%

CCOC1Oc2ccccc2-c2nc(N)ncc21 (stereo not given)
inactive: at 1.2 µM 7% | at 3.7 µM 4% | at 11.0 µM -14% | at 33.0 µM -27% | at 100.0 µM 1%

O=C(O)CNC(=S)Nc1ccccc1
active: at 100.0 µM 86%
inactive: at 1.2 µM 2% | at 3.7 µM -9% | at 11.0 µM -3% | at 33.0 µM 52%

CC(C)=NOC(=O)Nc1ccc(Cl)cc1
inactive: at 1.2 µM -30% | at 3.7 µM -18% | at 11.0 µM -6% | at 33.0 µM 8% | at 100.0 µM 38%

Cc1cc(=O)oc2c(C)c3occc(=O)c3cc12
inactive: at 1.2 µM -2% | at 3.7 µM -1% | at 11.0 µM 9% | at 33.0 µM 6% | at 100.0 µM 29%

Cc1ccc(NC(=O)/C(CC2N=c3c(ccc4c(O)c5ccccc5c(O)c34)=NC2O)=N/NC(C)(C)C)cc1 (stereo not given)
inactive: at 1.2 µM -5% | at 3.7 µM -2% | at 11.0 µM 3% | at 33.0 µM 0% | at 100.0 µM 1%

Cc1cccc(C(C)(C)C)c1NC(=O)C(C#N)C1=C(Cl)C(=O)c2ccccc2C1=O (stereo not given)
inactive: at 1.2 µM 4% | at 3.7 µM 30% | at 11.0 µM 58%
active: at 33.0 µM 98% | at 100.0 µM 98%

CCOC(=O)C#Cc1ccc([N+](=O)[O-])cc1
inactive: at 1.2 µM 1% | at 3.7 µM -2% | at 11.0 µM -3% | at 33.0 µM 2% | at 100.0 µM 10%
